Only some compounds are listed: those with a hit (about 1.9% of all), similar ones and a draw of the others.
eIF4H FP inh – inhibitors of RNA binding by human eIF4H | Q15056 | eIF4H fluorescence polarization binding assay | inhibition, % at 35 µM | 290,000 compounds, 0.94% hits;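 also: calls also rest on retests at 20 µM and on dose response follow-up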
PABP polyA inh – PABP-poly(A) binding inhibition | PABP-poly(A) RNA binding, fluorescence polarization | P11940 | 290,000 compounds, 1% hits | calls only at 35 µM | AID 2014;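 also: calls also rest on retests at 20 µM and on dose response follow-up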
Target sequence (P11940 whole entry, looked up): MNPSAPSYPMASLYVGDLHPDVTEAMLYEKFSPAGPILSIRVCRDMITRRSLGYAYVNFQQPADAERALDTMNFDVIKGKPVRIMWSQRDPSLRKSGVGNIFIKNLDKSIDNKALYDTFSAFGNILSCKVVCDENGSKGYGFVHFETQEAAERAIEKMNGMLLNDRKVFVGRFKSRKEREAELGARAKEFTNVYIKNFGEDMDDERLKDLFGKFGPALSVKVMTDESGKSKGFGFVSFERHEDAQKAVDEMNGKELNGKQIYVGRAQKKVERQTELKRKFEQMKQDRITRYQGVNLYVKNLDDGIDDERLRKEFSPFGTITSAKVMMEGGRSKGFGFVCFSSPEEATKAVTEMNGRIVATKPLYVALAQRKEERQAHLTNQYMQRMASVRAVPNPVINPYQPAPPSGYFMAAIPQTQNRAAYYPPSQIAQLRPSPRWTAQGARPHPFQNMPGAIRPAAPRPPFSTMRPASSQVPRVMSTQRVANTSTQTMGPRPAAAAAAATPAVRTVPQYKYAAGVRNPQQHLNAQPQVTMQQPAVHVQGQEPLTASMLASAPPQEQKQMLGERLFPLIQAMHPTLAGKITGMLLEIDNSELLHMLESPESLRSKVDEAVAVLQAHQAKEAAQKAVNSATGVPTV
14-3-3 Bad PPI – disrupts binding of bovine 14-3-3 zeta to phospho-Bad peptide; AID 781; inhibition, % at 21.7 µM; 220,000 compounds, 0.71% hits; P63103; TR-FRET 14-3-3zeta/Dy647-pBad peptide displacement, 1 h;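 active = inhibition above about 70%, limit read from the data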;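 also: 0% = full 14-3-3 plus peptide FRET controls and 100% = background without 14-3-3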
eIF4E-4G inh – eIF4E/eIF4G interaction inhibition in translation initiation. P63073+Q04637. TR-FRET eIF4E-eIF4GI(517-606) binding, 2 h. 220,000 compounds, 0.37% hits. inhibition, % at 21.7 µM;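 active = inhibition above about 30%, limit read from the data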;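 also: 0% = full FRET control wells and 100% = background wells lacking eIF4GI fragment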
MLLE-PAM2 inh – blocks PAM2 peptide binding to the PABP1 MLLE domain. 360,000 compounds, 0.36% hits. inhibition, % at 20 µM. P11940. GST-MLLE / FITC-PAM2 fluorescence polarization; in the data active = inhibition above about 35%, passing the limit was not always enough;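 also: plate controls were DMSO wells with GST-MLLE for no effect and wells lacking GST-MLLE protein for full effect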
The depositor's hits bear a star; i = inactive; u = inconclusive; x = no result shown; + = active, no number; [ ] = dose if it differs, or a comment. Unless noted, no rule for the calls is given here.

SMILES | eIF4H FP inh | PABP polyA inh | 14-3-3 Bad PPI | eIF4E-4G inh | MLLE-PAM2 inh
O=C(COc1ccc(/C=N/NC(=O)c2ccccc2Br)cc1)Nc1ccccc1 | -0.4 | i | x | x | 5.7
CC(=O)Oc1ccc2c(c1)OC(c1ccccc1)CC21CC(C)(C)NC(=S)N1 (centres undefined) | 3.2 | i | 4.1 | 39.0* | -123.3
Cc1nccc2oc(=O)c(NC(=O)c3ccc(Cl)cc3)cc12 | -10.3 | i | 10.5 | 3.7 | 0.0
COc1ccccc1NC(=S)NC(=O)/C=C/c1ccco1 | 77.3 | + | -6.3 | -0.4 | -1.0
Clc1ccc(C2Nc3cccc4cccc(c34)N2)cc1 | 85.5* | + | x | x | 18.3
O=C(Nc1cccc(S(=O)(=O)N2CCCC2)c1)c1ccc2c(c1)OCO2 | -0.8 | i | -4.9 | -3.5 | 8.8
O=C(CSc1nnc(-c2ccco2)c(-c2ccco2)n1)c1ccccc1 | 110.0* | + | 18.8 | 11.4 | 21.6
O=C(COc1ccccc1)Nc1nnc(S(=O)(=O)N2CCCCC2)s1 | -7.1 | i | x | x | -15.6
CCOC(=O)C1CCN(c2nc(-c3ccccc3)nc3c2oc2ccccc23)CC1 | -6.3 | i | 80.9* | 7.2 | -2.5
CC(C)=C(NC(=O)c1ccccc1Br)C(=O)NCCc1nc2ccccc2[nH]1 | 112.0* | + | 0.1 | 4.5 | -14.1
Cn1cc([N+](=O)[O-])c(C(=O)Nc2cc(Oc3cccnc3)cc([N+](=O)[O-])c2)n1 | -6.6 | i | 74.4* | 2.4 | x
Cc1ccc(-c2csc3ncn(C(C)C(=O)O)c(=O)c23)cc1 (centres undefined) | -1.6 | i | x | x | 5.0
COc1ccc2[nH]c(=O)c(CN(CCN3CCCC3)C(=O)Nc3ccccc3Cl)cc2c1 | -3.2 | i | -7.7 | 57.6* | -1.4
CCn1cc(/C=N/NC(=O)COc2cccc3cccnc23)c2ccccc21 | -4.3 | i | 80.4*[fluorescence artefact?] | 17.5 | -3.5
O=C(c1ccc(-n2cccc2)cc1)N1CCN(Cc2ccccc2)CC1 | -6.9 | i | 91.3* | 1.6 | -10.0
CCn1c(O)c(C#N)c(C)cc1=O | 77.8* | i | -15.7 | -0.1 | 13.0
CC(=O)c1c(NC(=O)c2ccccc2)[nH]c(-c2ccccc2)nc1=S | 0.2 | i | -26.8 | -3.2 | 38.5*
CCn1c(COc2cc(C)ccc2C(C)C)nnc1SCC(=O)Nc1nccs1 | 10.7 | i | -7.3 | -0.6 | -15.9
CC1(C)CC(=O)C(C(C2=C(O)CC(C)(C)CC2=O)c2ccc(O)c([N+](=O)[O-])c2)=C(O)C1 | 3.2 | i | -4.0 | 7.6 | 39.9
COCCN1C(=O)N(c2cccc(C)c2)C(=O)C1CC(=O)Nc1ccc(F)cc1 (centres undefined) | 4.3 | i | 92.6* | 4.1 | -1.3
Cc1cc(C)cc(-n2c(C)cc(/C=N\NC(=O)COc3cccc4cccnc34)c2C)c1 | -3.9 | i | -8.8 | -1.0 | -13.6
Cc1ccc(NC(=O)COC(=O)c2nn(C)c(=O)c3ccccc23)cc1F | x | x | x | x | 9.9
CCCSc1ncnc2sc(C)c(C)c12 | -8.6 | i | -3.3 | -1.5 | 11.5
COc1cc(C=C2C(=O)c3ccccc3C2=O)cc(OC)c1 | 3.8 | i | 0.6 | -0.5 | 23.5
CCN(CC)CCCNC(=O)c1cc(Cl)c(NC(=O)C2=C(C)OCCS2)cc1OC | 92.6* | + | x | x | -11.6
SMILES | eIF4H FP inh | PABP polyA inh | 14-3-3 Bad PPI | eIF4E-4G inh | MLLE-PAM2 inh
CC1(C2CC2)NC(=O)N(CC(=O)N2CCN(c3ccc(F)cc3)CC2)C1=O (centres undefined) | x | x | x | x | 10.0
Cc1ccccc1CSc1nncn1N | -11.8 | i | 2.0 | 46.3* | -6.0
Cc1cc(/C=N/NC(=O)COc2cccc3cccnc23)c(C)n1-c1ccc(O)cc1 | 59.8 | + | -13.5 | -3.6 | 7.4
O=C(c1ccc([N+](=O)[O-])cc1)N1CCN(Cc2ccccc2)CC1 | -1.7 | i | -15.1 | 1.0 | -7.6
COC(=O)c1ccc(=O)c2nc3/c(=C/O)c(O)cc(=O)c3[nH]c12 | 85.4* | + | 73.2* | 55.3* | 6.0
CCOc1ccc(-c2nc(-c3cccnc3)no2)cc1 | -4.1 | i | 2.5 | 0.6 | 4.1
COc1cc(OC)c(NC(=O)Cc2cccs2)cc1Cl | -1.3 | i | x | x | -5.4
O=C1OC(c2ccccc2)(c2ccc3cc(O)ccc3c2)c2ccccc21 (centres undefined) | x | x | x | x | -3.0
O=C(O)c1ccc2c(c1)C(=O)N(N1C(=O)c3ccccc3C1=O)C2=O | -11.7 | + | -23.1 | -0.8 | 4.8
Nc1cc(S(=O)(=O)N2CCOCC2)ccc1N1CCCCC1 | x | x | x | x | 28.7
Cc1cccnc1NC(=S)NC(=O)c1cccs1 | -3.5 | i | -19.5 | 1.2 | 38.6*
Cc1ccc(C(=O)O)cc1NC(=S)NC(=O)c1ccc(-c2ccc(Cl)cc2)o1 | -5.2 | i | -1.6 | -14.9 | 50.9*
COc1ccc(CC(=O)OCn2nnc3ccccc3c2=O)cc1 | -3.3 | i | 5.6 | 6.8 | 4.7
NS(=O)(=O)c1ccc(CCNC(=O)CCS(=O)(=O)c2ccc(Br)cc2)cc1 | 89.6* | i | x | x | 3.5
Nc1c(C(=O)NCC2CCCO2)sc2nc3c(c(-c4ccco4)c12)CC/C3=C\c1ccco1 (centres undefined) | 109.5* | i | 2.4 | 18.7 | -34.1
N#Cc1ccccc1S(=O)(=O)N1CCN(CC(O)COc2ccccc2F)CC1 (centres undefined) | 4.1 | i | x | x | -8.7
COc1ccc(NC(=O)c2ccco2)cc1N | 92.3* | + | 3.5 | 1.0 | -1.6
Cc1ccc(NC(=O)CSC2=NCCN2)cc1 | -7.3 | i | 8.4 | 3.8 | 39.3*
COCCNC(=S)N(C)[C@H]1C[C@H]2c3cc(-c4ccccc4)ccc3CCN2C(=O)[C@H]1[C@H](C)O | x | x | x | x | -49.1
CC(=O)Nc1ccc(NC(=O)COC(=O)c2c3c(nc4ccccc24)CCN(Cc2ccccc2)C3)cc1 | 1.7 | i | -7.8 | 3.2 | -11.0
CC1(C)CC(NC(=O)COc2ccc3ccc(=O)oc3c2)CC(C)(C)N1 | 9.3 | i | x | x | 3.0
O=C1CSC(c2ccccn2)N1c1ccc(C(F)(F)F)cc1 (centres undefined) | -6.7 | i | 1.0 | -3.2 | 3.4
CSc1sc(C(=O)NN)c2c1C(O)CCC2 (centres undefined) | x | x | x | x | 10.8
COc1ccc(/C=N/N2CCOCC2)cc1Cn1cc([N+](=O)[O-])cn1 | 1.1 | i | 0.6 | 1.5 | 12.3
Cc1ccccc1-n1c(C)cc(/C=C2/C(=N)N3C(c4ccccc4)=CSC3=NC2=O)c1C | 86.0 | + | -23.9 | 2.2 | -32.5
SMILES | eIF4H FP inh | PABP polyA inh | 14-3-3 Bad PPI | eIF4E-4G inh | MLLE-PAM2 inh
CCCCCCn1c(-c2cccs2)n[nH]c1=S | + | + | 3.8 | 0.2 | 13.5
CCCc1cc(=O)[nH]c(SCC(=O)N2CCN(S(=O)(=O)c3ccc(Cl)cc3)CC2)n1 | 56.0* | i | -8.1 | -1.6 | 10.4
O=[N+]([O-])c1ccc(COc2ccccc2CN2CCCCC2)cc1 | x | x | x | x | 6.0
COc1ccc(NS(=O)(=O)c2ccc3c(c2)CCO3)cc1 | -1.7 | i | 73.8* | -0.5 | 8.3
Cc1ccc(C(=O)NNC(=O)CCCCC(=O)NNC(=O)c2ccc(C)cc2)cc1 | 1.0 | i | x | x | -0.6
O=C(CC1Sc2ncnn2C1=O)Nc1ccc(Cl)cc1 (centres undefined) | -1.2 | i | 7.2 | 1.2 | x
O=C(O)C(=O)/C(=C\c1cccc2ccccc12)c1ccc2ccccc2n1 | 67.0* | + | -12.1 | 0.6 | -71.5

High-throughput results from PubChem.
